Laboratory results published in PubChem BioAssay (NCATS).
Where “and” joins values, the source holds several entries; their conditions need not be identical. Equal entries are not always repeated. Results filed as inconclusive are left out. Calls of active or inactive are those of the source. Unless noted, calls come from the whole dose curve; as a rule, active = well fitted curve in the direction sought with a large enough effect; inconclusive = small, poorly fitted or top-dose-only effect, or another doubt; inactive = no such curve, though single readings can be large; an effect the other way counts as inactive or inconclusive.

What was measured:
[1] = biological target: Cellular tumor antigen p53 (Homo sapiens) (UniProt P04637); assay: Primary qHTS for small molecule compounds that upregulate eGFP-tagged delta133p53alpha (in N-terminal) cells. (AID 2060322); conditions: NCI-H358 eGFP-delta133p53alpha fluorescence, 24 h; activation: active compounds read high;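 note: cells pre-induced with doxycycline then dosed without doxycycline; series mostly up to about 56 µM; 0% = DMSO vehicle and 100% = reference activator; nearly all actives have a fitted effect of over 75% in size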
In short: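 NCI-H358 cells pre-induced 24 h with 10 ng/ml doxycycline for eGFP-delta133p53alpha, plated dox-free and exposed 24 h at 37C to titrated compounds. Fixed, Hoechst-stained; gated GFP peak intensity by laser scanning cytometry, normalized to DMSO (0%) and 57.5 uM 5-azacytidine (100%).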

[2] = biological target: Cellular tumor antigen p53 (Homo sapiens) (UniProt P04637); assay: Primary qHTS for small molecule compounds that upregulate eGFP-tagged delta133p53alpha (in C-terminal) cells. (AID 2060324); note: potency is the fitted concentration of half-maximal effect
In short: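 Read-out: gated-cell GFP peak intensity (laser scanning cytometer), plate-normalized with DMSO as 0% activity, after 24 h compound exposure at 37C. Cells were C-terminal eGFP-tagged delta133p53alpha NCI-H358, doxycycline-induced (100 ng/ml, 24 h) before plating.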

[3] = biological target: Aldehyde dehydrogenase, mitochondrial (Homo sapiens) (UniProt P05091); assay: qHTS for Inhibitors of the Aldehyde Dehydrogenase Family (ALDH2) Validation screens (AID 2061302; active = well fitted inhibition curve with a large enough effect; title and protocol of this record describe different tests;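 note: plate controls were DMSO vehicle for no effect and maximal DPI positive control response for full effect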)
[4] = biological target: Retinaldehyde dehydrogenase 3 (Homo sapiens) (UniProt P47895); assay: qHTS for Inhibitors of the Aldehyde Dehydrogenase Family (ALDH1A3) Validation screen (AID 2061312); note: % is set by controls: 0 for no effect and ±100 for the full control effect; nearly all actives have a fitted effect of over 45% in size
[5] = biological target: Aldehyde dehydrogenase 1A1 (Homo sapiens) (UniProt P00352); assay: qHTS for Inhibitors of the Aldehyde Dehydrogenase Family (ALDH1A1) Confirmatory screens (AID 2061316); note: potency is the fitted concentration of half-maximal effect; nearly all actives have a fitted effect of over 65% in size
[6] = BET inhibitor-based combinations targeting novel dependencies in MECOM-rearranged (r) AML: OCI-AML3 cell line (AID 2202232); conditions: Potency: OCI-AML3 viability;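 note: series mostly up to about 46 µM; plate controls were DMSO vehicle wells for no effect and wells without cells for full effect; nearly all actives have a fitted effect of over 35% in size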
In short: (§1)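 500 cells/well; 11-pt dose curve; 48 h, standard incubator; CellTiter-Glo luminescence after 15 min RT; DMSO/empty-well normalization; AUC plus Z-AUC (mean-centered within each line).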

[7] = BET inhibitor-based combinations targeting novel dependencies in MECOM-rearranged (r) AML: MV-4-11 cell line (AID 2202233);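 note: plate controls were DMSO for no effect and blank wells for full effect; nearly all actives have a fitted effect of over 45% in size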
In short: (§2)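 Cells were plated at 500 per well and exposed to each drug across an 11-point dose range for 48 hr at standard incubator conditions. Viability was read by CellTiter-Glo luminescence, and activity was expressed as AUC and per-cell-line Z-transformed AUC.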

[8] = BET inhibitor-based combinations targeting novel dependencies in MECOM-rearranged (r) AML: HNT-34 cell line (AID 2202234);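 note: plate controls were vehicle wells for no effect and cell-free wells for full effect; nearly all actives have a fitted effect of over 35% in size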
In short: as §2

[9] = BET inhibitor-based combinations targeting novel dependencies in MECOM-rearranged (r) AML: UCSD-AML1 cell line (AID 2202235);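 note: series mostly up to about 46 µM; plate controls were DMSO vehicle wells for no effect and blank wells for full effect; nearly all actives have a fitted effect of over 40% in size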
In short: as §2

[10] = BET inhibitor-based combinations targeting novel dependencies in MECOM-rearranged (r) AML: AML-194 cell line (AID 2202237;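 note: plate controls were vehicle wells for no effect and wells without cells for full effect; nearly all actives have a fitted effect of over 40% in size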)
In short: as §1

[11] = BET inhibitor-based combinations targeting novel dependencies in MECOM-rearranged (r) AML: SET-2 cell line (AID 2202231); conditions: SET-2 AML cells viability, CellTiter-Glo luminescence, 48 h; viability: active compounds read low, series mostly up to about 46 µM;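 note: plate controls were DMSO treated cells for no effect and wells without cells for full effect; nearly all actives have a fitted effect of over 35% in size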
In short: as §1

[12] = BET inhibitor-based combinations targeting novel dependencies in MECOM-rearranged (r) AML: AML-191 cell line (AID 2202236;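 note: plate controls were vehicle wells for no effect and wells without cells for full effect; nearly all actives have a fitted effect of over 35% in size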)
In short: as §1

Sequence of Cellular tumor antigen p53 (Homo sapiens) (P04637 whole entry, looked up): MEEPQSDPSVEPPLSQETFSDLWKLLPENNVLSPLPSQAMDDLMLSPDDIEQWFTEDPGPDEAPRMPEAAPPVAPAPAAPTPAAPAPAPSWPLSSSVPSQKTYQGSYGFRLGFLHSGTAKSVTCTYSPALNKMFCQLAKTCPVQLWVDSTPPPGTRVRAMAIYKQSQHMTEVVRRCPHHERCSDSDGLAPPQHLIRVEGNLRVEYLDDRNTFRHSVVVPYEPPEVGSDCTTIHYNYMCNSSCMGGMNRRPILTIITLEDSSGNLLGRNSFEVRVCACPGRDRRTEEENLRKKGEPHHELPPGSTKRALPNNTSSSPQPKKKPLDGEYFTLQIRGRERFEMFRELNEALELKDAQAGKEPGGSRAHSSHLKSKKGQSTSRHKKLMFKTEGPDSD

COc1ccc(OC)c(C(O)C(C)N)c1 (configuration not stated)
inactive: activation [1] 15.6% | Potency [2] | Potency [3] | Potency [4]

NCC(O)c1cc(O)c(O)cc1F (configuration not stated)
inactive: activation [1] -23.1% | Potency [2] | Potency [3] | Potency [4]

CCCN(CCC)CCc1ccc(O)c(O)c1
inactive: activation [1] -0.248% | Potency [2] | Potency [3] | Potency [4]

NC(=O)CN1CC(O)CC1=O (configuration not stated)
inactive: activation [1] -34.2% | Potency [2] | Potency [3] | Potency [4]

c1ccc(C2(c3ccccc3)CC2C2=NCCN2)cc1 (configuration not stated)
inactive: activation [1] -13.2% | Potency [2] | Potency [3] | Potency [4]

C[C@]12Cc3cn4c(nc3C=C1CCC1C2CC[C@@]2(C)[C@H]1CC[C@@]2(O)C#N)nc1ccccc14 (some centres not stated)
inactive: activation [1] -9.64% | Potency [3]
active: Potency [2] 30.1 µM | Potency [5] 12.7 µM

COc1ccc2c(c1OC)C(=O)O[C@H]2[C@@H]1c2cc3c(cc2CCN1C)OCO3
inactive: activation [1] 9.21% and -17.4% | Potency [2] | Potency [3] | Potency [4]

O=P1(N(CCCl)CCCl)NCCCO1 (configuration not stated)
inactive: activation [1] -25.4% and -10.4% and -10.6% | Potency [2] | Potency [3] | Potency [6] | Potency [7] | Potency [8] | Potency [9] | Potency [10]

O=c1[nH]oc2c1CCNC2
inactive: activation [1] -18.6% and 14.5% | Potency [2] | Potency [3] | Potency [4]

NC(=O)CN1CCCC1=O
inactive: activation [1] -3.35% and 1.41% | Potency [2] | Potency [3] | Potency [4]

NC(=O)c1cc(N2CC2)c([N+](=O)[O-])cc1[N+](=O)[O-]
inactive: activation [1] -14.9% | Potency [2] | Potency [3] | Potency [4]

O=c1[nH]c2ccccc2n1CCCN1CCC(n2c(=O)[nH]c3cc(Cl)ccc32)CC1
inactive: activation [1] 22.2% and -21.7% | Potency [2] | Potency [3] | Potency [4] | viability [11] 95.9% | Potency [8] | Potency [10]

CC[C@@H](C(N)=O)N1CCCC1=O
inactive: activation [1] 0.54% | Potency [2] | Potency [3] | Potency [4] | Potency [6] | Potency [8] | Potency [9] | Potency [12] | Potency [10]

CCN1C[C@@]2(COC)C3[C@@H](OC)C4[C@@H]1C3([C@@H]1C[C@]3(O)[C@H](OC(=O)c5ccccc5)[C@@H]1[C@]4(OC(C)=O)[C@@H](O)[C@@H]3OC)[C@H](OC)C[C@H]2O
inactive: activation [1] -12.5% | Potency [2] | Potency [3] | Potency [4]

C=CCN1C[C@@H](C)N([C@H](c2ccc(C(=O)N(CC)CC)cc2)c2cccc(OC)c2)C[C@@H]1C
inactive: activation [1] -25.3% | Potency [2] | Potency [3] | Potency [4]

Cc1cccc(C)c1NC(=O)CN1CCCC1=O
inactive: activation [1] -17.7% and -15.1% and -5.58% | Potency [2] | Potency [3] | Potency [4] | viability [11] 109% | Potency [7] | Potency [8]

CCCN1CCC[C@H](c2cccc(O)c2)C1
inactive: activation [1] 4.78% | Potency [2] | Potency [3] | Potency [4]

CCCN1CCC[C@@H]2Cc3[nH]ncc3C[C@H]21
inactive: activation [1] -5.86% and -11.2% and 2.09% | Potency [2] | Potency [3] | Potency [4]

Nc1ccncc1
inactive: activation [1] -16.4% and 3.84% | Potency [2] | Potency [3] | Potency [4]

CCS(=O)(=O)Nc1cccc(C(=C2CCCCC2)c2cnc[nH]2)c1
inactive: activation [1] -47% | Potency [2] | Potency [3] | Potency [4]

CN1C2CCC1CC(OC(=O)c1cc(Cl)cc(Cl)c1)C2 (configuration not stated)
inactive: activation [1] -57.3% | Potency [2] | Potency [3] | Potency [4]

CC(C)=CCOc1c2occc2cc2ccc(=O)oc12
inactive: activation [1] -10.9% and -24.3% | Potency [3] | Potency [4]

CCCN1CCc2cc(O)cc3c2[C@H]1Cc1ccc(O)c(O)c1-3
inactive: activation [1] 23.3% | Potency [3]

C[N+]1(C)C2CCC1CC(OC(=O)C(CO)c1ccccc1)C2 (configuration not stated)
inactive: activation [1] -2.46% and -16.7% | Potency [3] | Potency [4]
